Screening data from PubChem.
ERb coact inh: inhibitors of ERβ-SRC1 coactivator interaction, primary screen, biochemical, TR-FRET, ERβ LBD, SRC-1 peptide | 86,000 tested, 1.3% active | TR-FRET ER-beta LBD / SRC1-Cy5 peptide binding; receptor agonist-loaded with 1 µM estradiol | inhibition, % at 25.6 µM | Estrogen receptor beta (Homo sapiens), Q92731;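 active means compounds whose percent inhibition of the receptor-coactivator binding signal exceeds about 50% in the single-dose screen, limit read from the data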;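 further: 0% = receptor plus peptide wells without compound and 100% = peptide-only wells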
Target sequence (Q92731 whole entry, looked up, the tested form may be a part): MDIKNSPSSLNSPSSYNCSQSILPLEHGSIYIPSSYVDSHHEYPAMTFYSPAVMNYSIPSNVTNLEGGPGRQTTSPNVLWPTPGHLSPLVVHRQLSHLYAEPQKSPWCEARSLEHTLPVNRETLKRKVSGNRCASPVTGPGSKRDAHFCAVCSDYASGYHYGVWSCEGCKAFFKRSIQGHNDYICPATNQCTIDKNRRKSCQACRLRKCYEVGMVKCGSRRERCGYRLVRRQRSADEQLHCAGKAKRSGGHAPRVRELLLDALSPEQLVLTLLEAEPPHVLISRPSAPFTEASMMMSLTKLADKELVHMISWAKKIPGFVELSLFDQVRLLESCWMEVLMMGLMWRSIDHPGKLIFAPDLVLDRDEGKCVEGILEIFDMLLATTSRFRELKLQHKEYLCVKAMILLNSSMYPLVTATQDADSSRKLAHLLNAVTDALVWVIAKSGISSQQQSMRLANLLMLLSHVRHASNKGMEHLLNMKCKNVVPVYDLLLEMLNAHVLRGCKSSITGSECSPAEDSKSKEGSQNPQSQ
Smad3 inh: Smad3/FoxH1 peptide binding inhibitors, primary screen, biochemical, TR-FRET; AID 630, 2007; inhibition, % at 25 µM; 88,000 tested, 0.29% active; Mothers against decapentaplegic homolog 3 (Homo sapiens), P84022; TR-FRET Smad3/Dy647-FoxH1 peptide binding, europium anti-His;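 active means compounds that reduce the energy-transfer binding signal between the protein and its labelled peptide by more than half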;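 further: 0% = Smad3 plus labelled peptide maximal FRET and 100% = peptide-only background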
ERa coact pot: enhancers of ERα–SRC-1 coactivator binding, primary screen, biochemical, TR-FRET, ERα LBD, low estradiol | 86,000 tested, 1.3% active | Estrogen receptor (Homo sapiens), P03372 | coactivator binding (% of control), % at 25.6 µM | TR-FRET ERalpha-LBD/SRC-Cy5 coactivator binding, 2 h; 100 = basal binding, no effect | AID 639, 2007; in the data active means activity above about 200%;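 further: binding measured in presence of low estradiol as agonist stimulus; 0% = peptide alone without receptor and 100% = receptor with peptide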
ERa SRC1 inh: ERα–SRC-1 coactivator interaction inhibitors, primary screen, biochemical, TR-FRET, ERα LBD, estradiol-bound | Estrogen receptor (Homo sapiens), P03372 | TR-FRET ER-alpha LBD / SRC-1 peptide | inhibition, % at 25.6 µM | 86,000 tested, 1.7% active; in the data active means inhibition above about 50%;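 further: 0% = receptor plus peptide control and 100% = peptide only without receptor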
Calb biofilm kill: clotrimazole potentiators killing Candida biofilms, primary screen, with clotrimazole, Alamar Blue. 85,000 tested, 0.14% active. C. albicans biofilm + clotrimazole. inhibition, % at 6 µM;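 active means inhibition above 20%; inactive means inhibition below 20%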;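 further: preformed 24 hr biofilms exposed to compound for 48 hr; 0% = biofilm without compound and 100% = blank killed by clotrimazole plus chlorhexidine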
MT1-MMP txn act: MT1-MMP promoter reporter activation – cell-based, luciferase luminescence, primary screen; HT1080 MT1-MMP promoter luciferase reporter, overnight; active compounds read high; activation factor at 10 µM; 86,000 tested, 0.16% active; AID 750, 2007;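 active means activation factor of at least 2 for MT1-MMP transcription at 10 µM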
The depositor's hits bear a star; . = no result given; + = active, no number; ! = not active in a repeat; [ ] = another dose, or the depositor's remark. Most compounds without a hit are left out; they make up all but 3.8% or so of the library.

SMILES	ERb coact inh	Smad3 inh	ERa coact pot	ERa SRC1 inh	Calb biofilm kill	MT1-MMP txn act
S=C1SCN(C2CCCCCCCCCCC2)CN1C1CCCCCCCCCCC1	.	8.8	.	.	.	.
CC(=O)CSc1ncnc2c1oc1ccccc12	-12.8	43.7	108.4	4.5	2.0	1.5
O=c1oc2ccccc2c(O)c1/C=N/c1nc(-c2ccc(O)c(O)c2)cs1	.	22.8	.	.	.	.
Cc1c(C)c(C)c(CC2(C)CSC2)c(CC2(C)CSC2)c1C	.	4.5	.	.	.	.
c1ccc(CO[C@H]2NCCN2Cc2ccccc2)cc1	.	-13.3	.	.	.	.
CSc1nc(NCc2ccco2)c2ccccc2n1	3.6	41.1	98.1	54.5*	5.7	.
CS[C@@H](CC(=O)O)C(=O)O	.	-1.2	.	.	.	.
COc1ccc(CNC(=O)c2cc(-c3ccco3)on2)cc1	9.7	5.8	107.8	2.1	3.6	1.2
c1ccc(CNCc2ccc3c(c2)OCO3)nc1	-5.5	3.6	103.2	-3.9	6.4	1.1
Cc1ccc(C(=O)O)cc1-c1ccc(/C=C2/NC(=O)N(c3ccccc3)C2=O)o1	81.0*[fluorescence artefact?]	12.6	10.6	79.6*[fluorescence artefact?]	-1.0	1
COC(=O)c1ccccc1NC(=O)c1cc(-c2cccs2)on1	48.6	-2.9	251.3*[fluorescence artefact?]	-2.4	11.2	1.2
COc1nc(Nc2ccc(-c3nc4ccccc4o3)cc2)nc(N2CCOCC2)n1	-8.2	-8.5	73.4	62.3*[fluorescence artefact?]	-1.3	1.1
Cn1c(=O)c(C(=O)COC(=O)c2cc(C(F)(F)F)nc3c(C(F)(F)F)cccc23)c(N)n(Cc2ccccc2)c1=O	.	.	.	.	.	1.1
O=C(Oc1ccc(N2C(=O)CCC2=O)cc1)c1ccco1	3.8	-1.9	103.1	60.0*	2.6	1.2
N[C@@](CC(=O)O)(Cc1ccccc1)C(=O)O	.	-4.1	.	.	.	.
COc1nc2c(C)cccc2cc1-c1noc(-c2ccco2)n1	32.1	7.4	191.8	54.5*[fluorescence artefact?]	6.2	1.8
CCOc1ncccc1C(=O)OCc1cc(=O)n2c(n1)sc1ccccc12	56.2*[fluorescence artefact?]	7.6	115.3	83.6*[fluorescence artefact?]	2.6	.
COC(=O)CCC(=O)COc1ccccc1C#N	-21.5	11.5	95.9	-40.0	7.2	1.3
COC(=O)[C@@H]1C[C@@]2(O)[C@@H](O)[C@@H](O)[C@@H](O)C[C@H]2N1Cc1ccc(C(C)(C)C)cc1	.	.	.	.	.	1.1
Cc1sc(NC(=O)CSc2nnc3scc(-c4ccccc4)n23)c(C#N)c1C	33.5	-8.0	224.5*[fluorescence artefact?]	36.8	-1.6	1.1
O=C1CC(c2ccc(F)cc2)Cc2nc(N3CCc4ccccc43)ncc21 (configuration not stated)	24.5	41.4	203.5*[fluorescence artefact?]	22.5	5.6	1.2
Cc1ccc2c(c1)N(C(=O)c1ccco1)C(C)(C)c1ssc(=S)c1-2	-1.0	-8.7	83.7	6.6	64.0*	1.1
CCOC(=O)/C=C1\SCC(=O)N1Cc1nnc(-c2ccccc2Br)o1	41.5	-5.2	58.6	59.3*[fluorescence artefact?]	6.8	1
COC(=O)c1ccc2c(=O)n(CCN3CCOCC3)c(SCC(=O)C(C)(C)C)nc2c1	3.7	-1.5	786.4*[fluorescence artefact?]	9.5	6.6	1.1
Cc1csc2ncc(C(=O)Nc3ccccc3F)c(=O)n12	21.1	-3.5	137.2	29.0	-5.1	1.4
SMILES	ERb coact inh	Smad3 inh	ERa coact pot	ERa SRC1 inh	Calb biofilm kill	MT1-MMP txn act
COc1ccc(CN2CN=C(Nc3nc4ccccc4s3)NC2)cc1	-9.6	-5.5	101.1	-6.1	9.6	1.2
O=c1[nH]c(-c2ccccn2)nc2ccccc12	3.8	-23.8	89.3	3.0	2.3	1.3
O=c1c2c3c(sc2n2c(=S)[nH]nc2n1Cc1ccccc1)CN(Cc1ccccc1)CC3	21.6	6.1	93.6	22.0	1.2	1.1
Cc1cc(C)c2nc(-c3ccccn3)cc(C(=O)NCc3ccco3)c2c1	62.6*[fluorescence artefact?]	5.8	83.0	66.4*	3.3	1
Cc1ccc(N(CC2=NCCN2)c2cccc(O)c2)cc1	70.2*!	1.0	94.3	-4.3	6.8	1.2
CCOC(=O)c1sc(=NC(=O)c2ccc(OC)c(OC)c2)n(C)c1C	29.4	-125.9	429.2*[fluorescence artefact?]	-53.5	-5.2	1.2
COC(=O)c1ccccc1NC(=O)c1noc2c1CCC2	87.3*	6.1	20.6	89.1*[fluorescence artefact?]	7.0	1.2
CCCCNC(=O)c1ccc(CNc2c(N3CCC(C(=O)OCC)CC3)c(=O)c2=O)cc1	-7.3	4.1	102.8	-5.6	7.3	1.1
Oc1ccc(-c2cn3c(n2)SCC3)cc1O	94.1*[fluorescence artefact?]	19.1	20.1	74.8*[fluorescence artefact?]	7.3	1.4
CC(C)(Oc1ccc(-c2ccco2)cc1)C(=O)O	4.3	7.6	99.1	0.7	6.1	0.9
COc1ccc(CCn2c(N)cc(=O)[nH]c2=S)cc1OC	58.5*[fluorescence artefact?]	10.3	43.8	47.5	8.8	1.1
COc1ccc(C(=O)Nc2nnc(-c3ccco3)s2)cc1	30.4	-4.2	462.7*[fluorescence artefact?]	3.6	-1.4	.
N=C(N)SCCSC(=N)N	.	68.5*	.	.	.	.
Cc1ccc(-c2nc3ccccc3n3nnnc23)cc1	-2.2	1.6	98.3	-22.7	-2.5	1.6
O=C(O)c1cc(Cl)cc(Cc2cc(Cl)cc(C(=O)O)c2O)c1O	.	15.1	.	.	.	.
CCN1CCN(Cc2ccc(NC(=O)Nc3cccs3)cc2)CC1	71.8*[fluorescence artefact?]	-6.8	70.6	40.3	-0.2	0.9
C=CCCCCCCCCC(=O)NNC1=CC(=O)CC(C)(C)C1	1.7	4.5	112.4	-1.8	12.2	1.1
COc1ccc2[nH]c3nc(SCc4nnc(-c5ccccc5)o4)nnc3c2c1	52.4*[fluorescence artefact?]	7.4	53.8	85.3*[fluorescence artefact?]	-2.5	1.3
CCc1ccc2nc(NC(=O)c3ccc4c(=O)[nH]c(CN5CCOCC5)nc4c3)sc2c1	48.2	14.8	170.1	69.0*	2.5	1.3
COc1cc(OC)cc(C(=O)OCc2cc3ccccc3[nH]c2=O)c1	7.7	-17.4	498.8*[fluorescence artefact?]	-12.3	4.1	1.2
O=C(CSc1nnc(Nc2ccccc2)s1)NCc1ccco1	16.0	-11.1	103.1	-9.5	-0.1	1.1
CSc1ccccc1NC(=O)c1ccccc1N(C)S(C)(=O)=O	-4.4	1.1	103.8	-1.4	5.7	1
CN(C)c1nc(-c2ccccn2)nnc1-c1ccccc1	-11.5	12.5	104.3	57.9*[fluorescence artefact?]	0.6	.
COCCN1C(=O)C(=O)/C(=C(/O)c2ccc3c(c2)OCCO3)C1c1ccc(C(=O)OC)cc1 (configuration not stated)	-9.9	-4.0	91.5	-6.9	-5.5	1.3
COc1cc(OC)c(Cl)cc1N	3.9	4.6	109.3	-4.9	5.1	1.3
Cn1c(=O)c2[nH]c(CCC(=O)O)nc2n(C)c1=O	.	-1.4	.	.	.	.
